Laboratory results from PubChem BioAssay.
Active and inactive are the calls of the source.

Tested on: Neuregulin-1 EGF-like domain
Assay: small molecules binding NRG1 EGF domain – biochemical, small-molecule microarray, 635 nm fluorescence, primary screen (AID 1081);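 note: binding of the protein to compounds printed on small-molecule microarray slides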
Details: higher = more signal
In the case of `C/C=C/[C@@H](CCn1cc([C@H](O)c2ccccc2)nn1)[Si](C)(C)c1ccc(OC)cc1`, the composite z-score is reported as 0.96. For `CCCC=C(CCC)[C@@H](NC(=O)Cc1ccccc1)c1ccc(C(=O)OC)cc1`, the composite z-score was 0.606. In the case of `C=C(COC)/C(=C/C[C@@H](OC(=O)c1ccncc1)c1cccc(OCCO)c1)c1cc(C(=O)OC)ccc1OC`, the composite z-score is reported as 1.38. With `COc1cc(NN2C(C(O)c3ccc(I)cc3)C=CC3C(=O)N(C)C(=O)C32)cc(OC)c1OC` (configuration not stated) the composite z-score was 1.14. For `COCCCNC(=O)[C@@]1(Cc2ccccc2CN=[N+]=[N-])N=C(c2ccc(OCCCO)cc2)O[C@H]1c1ccccc1N=[N+]=[N-]`, the composite z-score was 1.05. Work on `O=C(CS)NCCCCCNC(=O)[C@@H]1C[C@@H]2C(=O)N3CCC[C@H]3C(=O)N2[C@@H]1c1ccc(O)cc1` yielded a composite z-score of 1.32. With `Cc1cc(C)c(C(O)C2C=CC3C(=O)N(c4ccccc4)C(=O)C3N2Nc2ccc([N+](=O)[O-])cc2)c(C)c1` (configuration not stated) the composite z-score was 1.36. Compound `C=C[C@H](C)[C@H](OC(=O)Nc1ccc(SC)cc1)c1ccc(O)c2ccccc12` has a composite z-score of 1.05. In the case of `COC(=O)C(CC#Cc1ccc2c(c1)[C@]1(C(=O)N2)[C@H](C(=O)N2CCc3cc(OC)c(OC)cc3C2)[C@H]2C(=O)O[C@H](c3ccccc3)[C@H](c3ccccc3)N2[C@@H]1c1ccc(OCCO)cc1)C(=O)OC`, the composite z-score is reported as 1.31. For `COC(=O)[C@@]1(Cc2ccc(OC)cc2)[C@H]2c3cc(C(=O)N4CCCC4)n(CCc4ccc(O)c(OC)c4)c3C[C@H]2CN1C(=O)c1ccccc1`, the composite z-score was 0.803. `O=C1N(CCS(=O)(=O)c2ccccc2)Cc2ccccc2C[C@@]12COC(c1ccc(OCCCO)cc1)=N2` showed a composite z-score of 1.35. Work on `CC(C)C[C@H]1NC(=O)[C@H](C)NC(=O)[C@@]23C(=O)N[C@@H](Cc4ccccc4)C2[C@H](C)[C@@]2(C)O[C@H]2C3/C=C/C/C=C\CNC1=O` (some centres not stated) yielded a composite z-score of 0.511. `COc1ccc([Si](C)(C)[C@H]2[C@H](CC(=O)N3CCC[C@H]3CO)O[C@@]3(C(=O)N(Cc4ccc(N5C(=O)c6cccc7cccc5c67)cc4)c4ccccc43)[C@@H]2C)cc1` showed a composite z-score of 0.804. `COc1cccc(C)c1NC(=O)O[C@H]1[C@H](OC(=O)Nc2ccccc2)[C@H](OC(=O)Nc2ccccc2)[C@@H](OC)O[C@@H]1CO` gave a composite z-score of 1.22. For `C=CCC(OC(C)=O)[C@@H]1[C@@H](N(Cc2ccc(-c3ccccc3)cc2)C(=O)c2cccc3ccccc23)c2cc(OCCCO)ccc2N1C(=O)c1ccc2ccccc2n1` (some centres not stated), the composite z-score was -0.669. `O=C1O[C@H](c2ccccc2)[C@H](c2ccccc2)N2[C@H]1[C@@H](C(=O)N1CCN(c3ncccn3)CC1)[C@]1(C(=O)Nc3ccc(C#CCCO)cc31)[C@H]2c1ccc(OCCO)cc1` gave a composite z-score of 0.995. Compound `COC(=O)[C@@]1(Cc2ccccc2N=[N+]=[N-])N=C(c2ccc(OCCCO)cc2)O[C@H]1c1ccccc1` has a composite z-score of 1.16.

Tested on: not listed separately
Assay: FRG1 expression reporter modulators in myotubes – cell-based, C2C12 myotubes, firefly/Renilla luciferase, luminescence, FRG1 inhibition for FSHD, primary screen (AID 1084)
Details: FRG1 promoter luciferase, higher = more signal, called active from +8 up or from −8 down
With `COCC(=C=CC[C@@H](O)c1ccccc1OCCO)C[C@@H](O)c1ccccn1` the z-score was -0.0964 (inactive). For `COc1ccc([Si](C)(C)[C@H]2[C@H](CCO)O[C@@]3(C(=O)N(Cc4cccc(N5CCOC5=O)c4)c4ccccc43)[C@@H]2C)cc1`, the z-score was -2.15 (inactive). With `COC(=O)C(CC#Cc1ccc2c(c1)[C@]1(C(=O)N2)[C@H](C(=O)N2CCc3cc(OC)c(OC)cc3C2)[C@H]2C(=O)O[C@H](c3ccccc3)[C@H](c3ccccc3)N2[C@@H]1c1ccc(O)cc1)C(=O)OC` the z-score was 1.77 (inactive). With `COc1ccc([Si](C)(C)[C@H]2[C@H](CCn3cc(CCO)nn3)O[C@@]3(C(=O)N(Cc4cccc(N5C(=O)c6cccc7cccc5c67)c4)c4ccccc43)[C@@H]2C)cc1` the z-score was -3.54 (inactive). In the case of `C[C@H]1ON(c2ccccc2)[C@@H](c2ccccc2)[C@@H]1C(=O)N1C(=O)OC[C@@H]1c1ccccc1`, the z-score is reported as 0.84 (inactive). In the case of `COc1ccc(C#Cc2ccc3c(c2)[C@]2(C(=O)N3)[C@H](C(=O)O)[C@H]3C(=O)O[C@H](c4ccccc4)[C@H](c4ccccc4)N3[C@@H]2c2ccc(OCCO)cc2)cc1`, the z-score is reported as -0.176 (inactive). With `C=CCC(OC(C)=O)[C@@H]1[C@@H](N(Cc2ccc(-c3ccccc3)cc2)C(=O)Cc2ccc(OC)cc2)c2cc(OCCCO)ccc2N1C(=O)c1ccc(-c2ccccc2)cc1` (some centres not stated) the z-score was -1.24 (inactive). With `Cc1ccc(S[C@]2(C(=O)NCC(C)C)CC(=O)N(C3CCCCC3)[C@@H]2c2ccc(CO)cc2I)cc1` the z-score was -2.29 (inactive). In the case of `COC(=O)C(CC#Cc1ccc2c(c1)[C@]1(C(=O)N2)[C@H](c2ccc(OCCO)cc2)N2[C@H](c3ccccc3)[C@H](c3ccccc3)OC(=O)[C@H]2[C@@H]1C(=O)O)C(=O)OC`, the z-score is reported as -0.434 (inactive). For `[N-]=[N+]=NCc1ccccc1C[C@@]1(C(=O)NCCN2CCOCC2)N=C(c2ccc(OCCCO)cc2)O[C@@H]1c1ccccc1CN=[N+]=[N-]`, the z-score was -2.25 (inactive). For `C[C@]12C(=O)N(CCCO)[C@@H]3C(=O)N(c4ccc(Cl)cc4)CC=CC31O[C@@H]1/C=C\CCCOC(=O)C12` (some centres not stated), the z-score was 1.43 (inactive). For `CCCCC(O)C1C=CC2C(=O)N(Cc3ccccc3)C(=O)C2N1n1cnnc1` (configuration not stated), the z-score was 0.2 (inactive). In the case of `Cc1ccccc1C(O)C1C=CC2C(=O)N(C)C(=O)C2N1Nc1ccc([N+](=O)[O-])cc1[N+](=O)[O-]` (configuration not stated), the z-score is reported as 0.248 (inactive). For `COCCOC(=O)N1C(=O)[C@@]2(c3cc(C#Cc4ccc(OC)cc4)ccc31)[C@H](C(=O)N1CCc3cc(OC)c(OC)cc3C1)[C@H]1C(=O)O[C@H](c3ccccc3)[C@H](c3ccccc3)N1[C@@H]2c1ccc(OCCO)cc1`, the z-score was 1.36 (inactive). With `O=c1c2ccc(Br)cc2nc(-c2ccccc2)n1Cc1cccc(O)c1` the z-score was 4.59 (inactive). With `Cc1ccc(S[C@]2(C(=O)NCCN3CCOCC3)CC(=O)N(C3Cc4ccccc4C3)[C@@H]2c2ccc(CO)cc2)cc1` the z-score was -0.611 (inactive). With `C=CC[C@@]1(C(=O)NCCN2CCOCC2)N=C(c2ccc(OCCCO)cc2)O[C@@H]1c1ccccc1` the z-score was 0.254 (inactive). For `C[C@H]1NC(=O)C([C@@H](C)OCc2ccccc2)NC(=O)[C@@]23C(=O)N[C@@H](Cc4ccccc4)C2[C@H](C)[C@@]2(C)O[C@H]2C3/C=C/CC/C=C/CNC1=O` (some centres not stated), the z-score was 0.428 (inactive). For `C/C=C/[C@@H](CCn1cc([C@H](O)c2ccccc2)nn1)[Si](C)(C)c1ccc(OC)cc1`, the z-score was -1.41 (inactive). In the case of `CCCC=C(CCC)[C@@H](NC(=O)Cc1ccccc1)c1ccc(C(=O)OC)cc1`, the z-score is reported as -0.26 (inactive). With `C=C(COC)/C(=C/C[C@@H](OC(=O)c1ccncc1)c1cccc(OCCO)c1)c1cc(C(=O)OC)ccc1OC` the z-score was -3.79 (inactive). With `COc1cc(NN2C(C(O)c3ccc(I)cc3)C=CC3C(=O)N(C)C(=O)C32)cc(OC)c1OC` (configuration not stated) the z-score was 0.777 (inactive). In the case of `COCCCNC(=O)[C@@]1(Cc2ccccc2CN=[N+]=[N-])N=C(c2ccc(OCCCO)cc2)O[C@H]1c1ccccc1N=[N+]=[N-]`, the z-score is reported as -1.21 (inactive). For `O=C(CS)NCCCCCNC(=O)[C@@H]1C[C@@H]2C(=O)N3CCC[C@H]3C(=O)N2[C@@H]1c1ccc(O)cc1`, the z-score was 0.0995 (inactive). With `Cc1cc(C)c(C(O)C2C=CC3C(=O)N(c4ccccc4)C(=O)C3N2Nc2ccc([N+](=O)[O-])cc2)c(C)c1` (configuration not stated) the z-score was -0.625 (inactive). For `C=C[C@H](C)[C@H](OC(=O)Nc1ccc(SC)cc1)c1ccc(O)c2ccccc12`, the z-score was 2.77 (inactive). With `COC(=O)C(CC#Cc1ccc2c(c1)[C@]1(C(=O)N2)[C@H](C(=O)N2CCc3cc(OC)c(OC)cc3C2)[C@H]2C(=O)O[C@H](c3ccccc3)[C@H](c3ccccc3)N2[C@@H]1c1ccc(OCCO)cc1)C(=O)OC` the z-score was 0.732 (inactive). With `COC(=O)[C@@]1(Cc2ccc(OC)cc2)[C@H]2c3cc(C(=O)N4CCCC4)n(CCc4ccc(O)c(OC)c4)c3C[C@H]2CN1C(=O)c1ccccc1` the z-score was -0.454 (inactive). In the case of `O=C1N(CCS(=O)(=O)c2ccccc2)Cc2ccccc2C[C@@]12COC(c1ccc(OCCCO)cc1)=N2`, the z-score is reported as 0.0674 (inactive). For `CC(C)C[C@H]1NC(=O)[C@H](C)NC(=O)[C@@]23C(=O)N[C@@H](Cc4ccccc4)C2[C@H](C)[C@@]2(C)O[C@H]2C3/C=C/C/C=C\CNC1=O` (some centres not stated), the z-score was 0.171 (inactive). For `COc1ccc([Si](C)(C)[C@H]2[C@H](CC(=O)N3CCC[C@H]3CO)O[C@@]3(C(=O)N(Cc4ccc(N5C(=O)c6cccc7cccc5c67)cc4)c4ccccc43)[C@@H]2C)cc1`, the z-score was -4.19 (inactive). For `COc1cccc(C)c1NC(=O)O[C@H]1[C@H](OC(=O)Nc2ccccc2)[C@H](OC(=O)Nc2ccccc2)[C@@H](OC)O[C@@H]1CO`, the z-score was 1.59 (inactive). For `C=CCC(OC(C)=O)[C@@H]1[C@@H](N(Cc2ccc(-c3ccccc3)cc2)C(=O)c2cccc3ccccc23)c2cc(OCCCO)ccc2N1C(=O)c1ccc2ccccc2n1` (some centres not stated), the z-score was -1.45 (inactive). With `O=C1O[C@H](c2ccccc2)[C@H](c2ccccc2)N2[C@H]1[C@@H](C(=O)N1CCN(c3ncccn3)CC1)[C@]1(C(=O)Nc3ccc(C#CCCO)cc31)[C@H]2c1ccc(OCCO)cc1` the z-score was 0.0862 (inactive). With `COC(=O)[C@@]1(Cc2ccccc2N=[N+]=[N-])N=C(c2ccc(OCCCO)cc2)O[C@H]1c1ccccc1` the z-score was -2.33 (inactive).
